# The sample as a whole holds a higher share of hits than the screen did.
# AMA1-RON2 inh: qHTS for Inhibitors of AMA1-RON; Towards Development of Antimalarial Drug Lead: Primary Screen; Plasmodium falciparum AMA1 (3D7) - RON2 peptide interaction; AlphaScreen AMA1-biotinylated RON2 peptide binding; Potency, µM (series often up to 58.2 µM), without a hit: at the highest dose activity change, negative = inhibition, hits mostly inhibitors; hit rate 0.2% among 360,000; AID 720542, 2013; active = well fitted inhibition curve with a large enough effect; inconclusive = small, poorly fitted or top-dose-only effect; inactive = no such curve, though single readings can be large or run the other way;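 note: potency is the fitted concentration of half-maximal effect; 0% = vehicle wells and -100% = peptide control; nearly all actives have a fitted effect of over 45% in size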
#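 AMA1 (3D7) with his tag at 25 nM final met compounds first, then biotinylated RON2 peptide at 25 nM; detection used donor plus acceptor beads, 10 µg/mL apiece, read by AlphaScreen after 30 min at room temperature.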
# Cycloheximide cs: Cycloheximide Counterscreen for Small Molecule Inhibitors of Shiga Toxin; hit rate 12% among 300,000; AID 2314, 2010; cell reporter, cycloheximide protein synthesis inhibition counterscreen; max response, %; in the data active = max response mostly above about 13%, no sharp cut-off; inactive = mostly below about 14%; note: read at 38.3 µM for the half of the compounds with a filed dose; 0% is about no effect
# LASV entry inh: qHTS for Inhibitors of binding or entry into cells for Lassa Virus | Lassa virus pseudotype entry inhibition, cell reporter | Potency, µM (titrated, usually from 37.9 µM), for the others: top-dose activity change, negative = inhibition, hits mostly inhibitors | hit rate 1.2% among 300,000 | AID 540256, 2011; calls by dose curve; tested in HEK293 cells; note: potency is the fitted concentration of half-maximal effect; % is set by controls: 0 for no effect and ±100 for the full control effect; nearly all actives have a fitted effect of over 50% in size
# Shiga inhibitor: A qHTS for Small Molecule Inhibitors of Shiga Toxin | Vero cells, Shiga toxin protein synthesis inhibition reporter | inhibition, % at 38.7 µM | hit rate 9.2% among 290,000 | AID 2315, 2010; in the data active = inhibition mostly above about 28%, no sharp cut-off; inactive = mostly below about 43%; note: 0% is about no effect
# MARV entry inh: qHTS for inhibitors of binding or entry into cells for Marburg Virus | Marburg virus pseudotyped entry inhibition, cell reporter | Potency, µM (titrated, usually from 37.8 µM), for inactives: at the highest dose activity change, negative = inhibition, usual class: inhibitors | hit rate 1.8% among 300,000 | AID 540276, 2011; calls by dose curve; tested in HEK293 cells; note: potency is the fitted concentration of half-maximal effect; % is set by controls: 0 for no effect and ±100 for the full control effect
# Numbers without * were called inactive; ? = inconclusive; / = not tested or not shown; [ ] = dose if it differs, or a comment.
SMILES,AMA1-RON2 inh,Cycloheximide cs,LASV entry inh,Shiga inhibitor,MARV entry inh
S=C(Nc1ccccc1)N1CCCCC1,9%,6,19%,18,6%
COC(=O)c1ccccc1C(=O)N1CCCC(CNC(=O)c2ccc(F)cc2)C1 (centres undefined),4%,12*,24%[46.1 µM],4,16%[46.1 µM]
N#C/C(=N\Nc1ccc(F)cc1)C(=N)N1CCCCC1,4%,47*,?,112*,?
O=C(Nc1cccnc1Cl)c1ccc(Cl)cc1,3%,36*,13%[46.1 µM],70*,?
COc1ccc(CCN(C)C(=O)CN2C(=O)c3ccccc3S2(=O)=O)cc1OC,-6%,7,8%,31,8%[46.1 µM]
CC(C)(C)S(=O)(=O)c1cnc2c(-c3ccsc3)cnn2c1N,59%,49*,28%,65,?
O=C(CSc1nnc(-c2ccncc2)o1)Nc1ccccc1C(F)(F)F,48%,-1,1%,-8,-3%
CCCCc1nc2cc(C(=O)N(C)C(C)c3ccccn3)ccc2o1 (centres undefined),0%,23*,/,30*,/
Cn1cc(Cl)c(C(=O)NNC(=S)NCc2ccco2)n1,115%,2,3%,-6,5%
CCn1c(SCC(=O)c2ccc(O)c(O)c2)nnc1-c1ccccc1,5%,34*,13%,61,-3%
CC1(C)C2CC=C(/C=N/NC(=O)c3ccc(O)cc3)C1C2 (centres undefined),8%,15*,?,68,10%[46.1 µM]
FC(F)(F)c1cccc(NC(=S)NC2CCCC2)c1,18%,-2,-3%,4,?
COC(=O)c1sccc1-n1cccc1C(=O)C(=O)Nc1ccc(F)cc1,-2%,11,?,1,31%[46.1 µM]
CC(=O)c1c(C)[nH]c(C(=O)OCC(=O)c2ccc3c(c2)NC(=O)CO3)c1C,-16%,/,/,/,/
O=C(Cc1cccs1)N(Cc1cccs1)C1(C(=O)NC2CCCC2)CCCCC1,-3%,1,5%,-2,-30%
CC1CCN(C(=O)Cn2nnc(-c3cccs3)n2)CC1,-4%,39*,/,68*,/
CC(C)=CCC/C(C)=C/CO/N=C1\C[C@@H](O)[C@@H](O)[C@@H]2[C@@H]3C(=O)N(Cc4ccc5c(c4)OCO5)C(=O)[C@@H]3CC[C@H]12,/,/,/,/,-44%[14.2 µM]
COCC(=O)n1nc(-c2ccccc2)nc1NCc1cccs1,6%,33*,-7%,63*,4%[46.1 µM]
COc1ccccc1N=Nc1c(O)[nH]c2ccc(Br)cc12,0%,2,12%[46.1 µM],29,21%[46.1 µM]
COc1cccc(/C=N/NC(=O)CNC(=O)c2ccco2)c1O,114%,15*,/,54,/
CCCS(=O)(=O)N1CCC(C(=O)NCc2ccccc2Cl)CC1,2%,17*,1%,22,15%
C/C(=C\c1ccccc1)C(=O)NCCc1ccccc1,-8%,31*,?,66*,?
O=C(NC(=S)Nc1ccc(S(=O)(=O)N2CCCC2)cc1)C1CC1,78%,-2,/,1,/
O=C(c1ccccc1)N1CCc2cc(CNS(=O)(=O)c3ccc(Cl)s3)ccc21,/,/,-17%[46.1 µM],/,/
Cc1ccc(S(=O)(=O)/C(C#N)=C/c2c(N3CCC(C(N)=O)CC3)nc3ccccn3c2=O)cc1,-7%,3,-2%,-9,-24%
SMILES,AMA1-RON2 inh,Cycloheximide cs,LASV entry inh,Shiga inhibitor,MARV entry inh
Cc1ccc(CONC(=O)c2ccc(C)cc2)cc1,-12%,/,/,/,/
CCOC(=O)Nc1ccc2c(c1)N(C(=O)CN(CC)CC)c1ccccc1CC2,0%,-3,5%,-5,0%
Nc1cc(C(=O)OCC(=O)N2CCOCC2)ccc1Cl,-14%,35*,12%[46.1 µM],58*,?
O=C(c1c[nH]c(C(=O)N2CCN(Cc3ccccc3)CC2)c1)C1CCCCC1,-7%,24,/,51*,/
COc1ccc(-c2nc(Cn3c(SCc4cccc(F)c4)nc4ccncc43)c(C)o2)cc1OC,?,12*,/,8,-4%
Cc1cc(C)nc(SCC(=O)c2ccc(F)cc2)n1,1%,17*,/,31*,/
COc1ccc(NC(=O)Nc2ccc(N(C)C)cc2)cc1,-23%,30*,-14%,97*,13%
CNC(=O)c1ccsc1NC(=O)c1ccccc1,12%,25*,/,16*,/
COC(=O)[C@H](CCCN=C(N)N)NC(=O)CCCc1c(-c2ccccc2)[nH]c2c(F)cc(F)cc12,/,-2,/,1,/

# Screening data (PubChem)
